Sampled rows, rich in hits. Any-hit rate of the full collection: about 5.4%.
MPTP inh: blocks calcium-induced mitochondrial swelling; isolated mouse mitochondria, Ca2+ swelling absorbance, 30 min; inhibition, % at 10 µM; actives 1.4% (n = 360,000); AID 602449;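 active = inhibition of 50% or more, scaled per plate between neutral and stimulator controls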;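 also: 0% = DMSO wells given calcium and 100% = 1 mM EGTA wells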
Mdm2-MdmX inh: disrupts the human Mdm2-MdmX interaction | O15151+Q00987 | SaOS-2 split-luciferase Mdm2/MdmX complementation, luminescence | inhibition, % at 8 µM | actives 3% (n = 330,000) | AID 485346;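 active = inhibition of at least 50% at 8 µM in the primary screen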
Target sequence (O15151 whole entry, looked up): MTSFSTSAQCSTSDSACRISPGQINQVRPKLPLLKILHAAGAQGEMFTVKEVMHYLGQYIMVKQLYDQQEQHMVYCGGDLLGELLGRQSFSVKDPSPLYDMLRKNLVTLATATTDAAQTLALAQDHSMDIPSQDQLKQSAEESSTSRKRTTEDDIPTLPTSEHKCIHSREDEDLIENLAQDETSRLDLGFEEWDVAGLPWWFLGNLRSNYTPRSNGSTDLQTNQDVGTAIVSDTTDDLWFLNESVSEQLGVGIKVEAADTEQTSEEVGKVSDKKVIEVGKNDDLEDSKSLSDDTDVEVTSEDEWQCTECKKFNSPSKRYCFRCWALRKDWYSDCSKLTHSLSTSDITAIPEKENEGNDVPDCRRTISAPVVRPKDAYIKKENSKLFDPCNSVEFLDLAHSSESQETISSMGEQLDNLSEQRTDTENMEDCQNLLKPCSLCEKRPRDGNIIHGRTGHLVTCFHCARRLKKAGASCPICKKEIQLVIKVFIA
Target sequence (Q00987 whole entry, looked up): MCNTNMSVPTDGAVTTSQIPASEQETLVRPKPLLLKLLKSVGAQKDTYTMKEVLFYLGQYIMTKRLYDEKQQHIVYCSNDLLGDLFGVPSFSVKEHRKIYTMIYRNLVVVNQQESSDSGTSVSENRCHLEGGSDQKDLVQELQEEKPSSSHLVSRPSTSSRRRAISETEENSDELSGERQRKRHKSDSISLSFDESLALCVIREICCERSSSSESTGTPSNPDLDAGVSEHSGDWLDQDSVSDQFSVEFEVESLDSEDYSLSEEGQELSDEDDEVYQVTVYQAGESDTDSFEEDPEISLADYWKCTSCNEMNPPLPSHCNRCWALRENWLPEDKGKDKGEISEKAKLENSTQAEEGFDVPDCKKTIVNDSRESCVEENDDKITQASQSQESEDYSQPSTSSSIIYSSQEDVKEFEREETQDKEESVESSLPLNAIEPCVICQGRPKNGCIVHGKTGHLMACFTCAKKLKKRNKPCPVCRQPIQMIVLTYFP
CSC inhib: cancer stem cell inhibition; cancer stem cell-like cells viability, luminescence; inhibition, % at 7.5 µM; actives 1.1% (n = 300,000); in the data active = inhibition above about 75%; inconclusive = no clear call, values can overlap the other calls; tested in HMLE shEcad cells
SKKanGAS inh: blocks kanamycin growth of S. pyogenes SKKanGAS strain | BacTiter-Glo, 6 h | inhibition, % at 7.5 µM | actives 1.3% (n = 300,000) | AID 1662;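 active = mean replicate score, as percent of positive control median, at least 50; inconclusive = mean below 50 but one replicate at or above 50; inactive = mean and every replicate below 50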;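 also: strain carries kanamycin resistance gene driven by streptokinase promoter and grows in 40 µg/ml kanamycin; loss of luminescence reflects streptokinase promoter inhibition or plain growth inhibition; 0% = median of DMSO wells and 100% = positive control at its reference dose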
Calb FLC: affects C. albicans growth with fluconazole | growth inhibition, % (no concentration beside the values) | C. albicans CaCi-2 (fluconazole-resistant clinical isolate) + fluconazole, Alamar Blue growth, 48 h | actives 0.57% (n = 300,000);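 active = growth inhibition above about 58% in most replicates, limit read from the data, passing the limit was not always enough; inconclusive = exactly half the replicates above a set limit; inactive = most replicates below a set limit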;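 also: all wells also contain fluconazole at 8 µg/ml as a sub-toxic cotreatment; 0% = median of DMSO wells and 100% = median of geldanamycin control wells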
Beta cell apopt: beta cell apoptosis inhibition; actives 0.8% (n = 300,000); protection from apoptosis, % (test concentration not listed); INS-1E cytokine-induced death, ATP luminescence, 48 h; percent of positive-control rescue, neutral wells zero;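 active = Every replicate reaches about 75%, or at least half do and their mean reaches it too, limit read from the data; inconclusive = At least half of replicates reach the limit but their mean does not; inactive = Under half of replicates reach the limit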;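 also: 0% = cytokine-treated negative control wells and 100% = positive control rescue; higher means more ATP so stronger rescue from cytokine killing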
An asterisk follows results filed as active; ? = inconclusive; . = not tested or not shown.

SMILES	MPTP inh	Mdm2-MdmX inh	CSC inhib	SKKanGAS inh	Calb FLC	Beta cell apopt
Cc1ccccc1/C=N/Nc1nc2ccccc2[nH]1	3	-1	-26	68*	6	.
C=C1C(=O)c2sccc2C(c2ccc(OC)c(OC)c2)C1COC(C)=O (configuration not stated)	0	.	.	.	.	.
CN(C(=O)COC(=O)/C=C/c1cccc([N+](=O)[O-])c1)C1CCS(=O)(=O)C1 (configuration not stated)	-1	40	92*	4	4	-4
CCCCn1c(NS(=O)(=O)c2ccc(C)cc2)c(S(=O)(=O)c2ccccc2)c2nc3ccccc3nc21	7	.	108*	45	35	3
O=c1c2cn[nH]c2nc(SCc2ccccc2F)n1-c1ccc(Br)cc1	2	28	105*	5	34	7
CC1CCCCN1S(=O)(=O)c1cnc(Cl)c(Br)c1 (configuration not stated)	0	-5	6	0	6	-16
O=C(Cc1ccccc1)NCCS(=O)(=O)N1CCN(c2ccccc2)CC1	0	15	.	54*	1	-8
CC(=O)N=c1sccn1CC(=O)c1ccc([N+](=O)[O-])cc1	-1	-9	-8	-13	-4	-6
CCCCOc1ccc(OC(=O)c2cccnc2)cc1	0	9	35	-8	3	6
Cc1nnsc1NC(=O)OCc1ccc(Cl)cc1Cl	8	16	2	-1	?	8
CCN(CC(O)COCc1ccc(Cl)cc1)C1CCCCC1 (configuration not stated)	-1	1	4	-4	-18	-3
Nc1cc(Cl)ccc1Oc1ccc2ccccc2c1	3	-6	83*	-1	-8	9
CNC(=S)Nc1sc2c(c1C(=O)OC)CCC2	0	21	8	11	33	-1
Cc1nn(CC(=O)NCCCN2CCCCC2)c(=O)c2cc(-c3ccccc3)nn12	-1	17	3	-1	3	0
COc1ccccc1OCC(O)Cn1c(=N)n(Cc2ccccc2)c2ccccc21 (configuration not stated)	5	39	8	-1	5	32
Cc1ccc(S(=O)(=O)/N=C2\C=C(NS(=O)(=O)c3ccccc3)C(=O)c3ccccc32)c(C)c1	46	.	.	.	.	.
Cc1cccc(OC2CCN(Cc3nc(CC4CC4)no3)CC2)c1	0	-23	-4	1	?	-3
C=CCN(CC=C)S(=O)(=O)c1ccc(C(=O)Nc2nnc(COC)o2)cc1	-2	11	16	4	114*	1
CC(NS(=O)(=O)OCC(Cl)(Cl)Cl)c1ccc(C(C)(C)C)cc1 (configuration not stated)	43	.	?	93*	-13	9
CCCc1nc2ccc(Cl)cn2c1Cc1ccc(C)cc1	1	.	.	.	.	.
CN(CC(=O)Nc1cccc(F)c1)C(=O)c1ccc(N2CCCCC2)c([N+](=O)[O-])c1	27	-6	-9	-8	-2	.
CCC(CC)NC(=O)Nc1ccc(F)cc1F	2	-19	-6	4	-10	2
CCCCCCCOc1ccc(OC(=O)c2cccnc2)cc1	4	26	96*	-2	-22	2
CCNC(=S)N/N=C/c1cn(Cc2ccc(F)cc2)c2ccccc12	8	29	90*	22	-5	6
CCCc1nc(SCc2ccccn2)c2c(=O)n(C)c(=O)n(C)c2n1	-2	1	107*	-10	-1	11
SMILES	MPTP inh	Mdm2-MdmX inh	CSC inhib	SKKanGAS inh	Calb FLC	Beta cell apopt
COc1cccc(CN(C(=O)c2cc3ccccc3oc2=O)C2CC2)c1	2	-10	-7	-14	90*	-1
C/C(=N\N=C(/N)SC1CC(=O)N(c2ccc(Cl)c(Cl)c2)C1=O)c1cccs1 (configuration not stated)	3	17	79*	98*	?	0
COc1ccc(CCNC(=O)C2CC(c3cccc(F)c3)=NO2)cc1 (configuration not stated)	0	-2	-9	-3	6	-4
CC(C)(C)c1cc(NCc2ccccn2)n2ncc(-c3ccccc3)c2n1	-4	48	78*	108*	8	.
NC(=S)Nc1nc2ccccc2[nH]c1=O	.	11	-6	2	-2	-7
Cc1cc(O)c(NC(=S)NC(=O)c2ccc(-c3ccc(Cl)cc3)o2)cc1C	4	26	5	92*	31	0
CCOc1ccnc(OCC)c1Br	0	-10	7	-4	2	-4
Cn1nc(-c2ccc(Cl)cc2)c2cc(C(=O)NCCCN3CCCC3)sc21	-1	50	82*	-1	4	17
CCOc1ccccc1CNC(=O)c1ccccc1NC(=O)C1=CSCCO1	-2	20	3	20	-22	1
Cc1cccc2c(=O)c(C(=O)NCCc3ccccc3)c[nH]c12	0	18	32	-9	2	12
CCCCn1c(CCCNC(=O)c2ccco2)nc2ccccc21	0	-1	-4	53*	6	.
CCC(=O)C1CCCN(C(=O)c2ccc3nc(-c4cccc(OC)c4)oc3c2)C1 (configuration not stated)	0	7	-4	0	18	3
O=C(C(Cl)Cl)N1c2ccccc2OCC1c1ccccc1 (configuration not stated)	15	28	12	5	-6	76*
Cc1ccc2nc(-c3ccco3)c(Cc3cccc(F)c3)n2c1	-2	.	.	.	.	.
CC1Cc2cc(S(=O)(=O)NCc3ccccc3)ccc2N1C(=O)C1CC1 (configuration not stated)	12	9	-11	0	-5	10
CN1CCN(C(=S)c2cn(Cc3ccc(F)cc3)c3ccccc23)CC1	0	23	8	-4	121*	2
O=C(O)CCCC(=O)Nc1ccc(C(=O)NCc2cccnc2)cc1	-2	-44	-1	3	.	101*
CC(=O)Nc1ccc(S(=O)(=O)N2CCc3c(Cl)cccc3C2)cc1	-1	19	1	-5	-5	-3
CCN1C(=O)/C(=C\c2ccncc2)SC1=Nc1ccc(C)c(C)c1	1	25	84*	13	3	8
O=C(C/C=N\O)Nc1ccc(Oc2ccccc2)cc1	0	-1	-4	6	2	-6
COC(=O)c1ccc(COc2ccccc2/C=C(\C#N)C(=O)Nc2c(C)cc(C)cc2C)cc1	0	49	117*	15	?	22
O=C(CN1C(=O)NC2(CCCCC2)C1=O)Nc1ccc(N2CCOCC2)cc1	-2	2	-10	2	-7	3
CCn1c(C)nc2cc(C(=O)N/N=C/c3cccc(OC)c3O)ccc21	-2	35	109*	8	108*	.
O=C(Nc1ccc2c(c1)CCC2)C1CCN(c2c3c(nc4ncnn24)CCC3)CC1	4	42	.	4	32	10
